Screens (PubChem BioAssay)
BJeLR viability: kills HRASV12-expressing BJeLR cells; 300,000 tested, 0.17% active; AID 1554; inhibition, % (test concentration not listed); BJeLR (HRASV12) viability, CellTiter-Glo ATP luminescence, 48 h; in the data active = inhibition above about 50%; inconclusive = no clear call, values can overlap the other calls
BoNT-A LC inh2: BoNT A light chain protease inhibition; multiplex microsphere protease substrate cleavage, flow cytometry; inhibition, % at 10 µM; 360,000 tested, 0.17% active; AID 588499; also: plate controls were buffer without enzyme for full effect and enzyme alone for no effect
Anthrax LF inh2: blocks Bacillus anthracis lethal factor protease | multiplex microsphere protease cleavage assay, LF | inhibition, % at 10 µM | P15917 | AID 588501 | 360,000 tested, 0.12% active; also: plate controls were buffer without enzyme for full effect and enzyme alone for no effect
Target sequence (P15917 whole entry, looked up): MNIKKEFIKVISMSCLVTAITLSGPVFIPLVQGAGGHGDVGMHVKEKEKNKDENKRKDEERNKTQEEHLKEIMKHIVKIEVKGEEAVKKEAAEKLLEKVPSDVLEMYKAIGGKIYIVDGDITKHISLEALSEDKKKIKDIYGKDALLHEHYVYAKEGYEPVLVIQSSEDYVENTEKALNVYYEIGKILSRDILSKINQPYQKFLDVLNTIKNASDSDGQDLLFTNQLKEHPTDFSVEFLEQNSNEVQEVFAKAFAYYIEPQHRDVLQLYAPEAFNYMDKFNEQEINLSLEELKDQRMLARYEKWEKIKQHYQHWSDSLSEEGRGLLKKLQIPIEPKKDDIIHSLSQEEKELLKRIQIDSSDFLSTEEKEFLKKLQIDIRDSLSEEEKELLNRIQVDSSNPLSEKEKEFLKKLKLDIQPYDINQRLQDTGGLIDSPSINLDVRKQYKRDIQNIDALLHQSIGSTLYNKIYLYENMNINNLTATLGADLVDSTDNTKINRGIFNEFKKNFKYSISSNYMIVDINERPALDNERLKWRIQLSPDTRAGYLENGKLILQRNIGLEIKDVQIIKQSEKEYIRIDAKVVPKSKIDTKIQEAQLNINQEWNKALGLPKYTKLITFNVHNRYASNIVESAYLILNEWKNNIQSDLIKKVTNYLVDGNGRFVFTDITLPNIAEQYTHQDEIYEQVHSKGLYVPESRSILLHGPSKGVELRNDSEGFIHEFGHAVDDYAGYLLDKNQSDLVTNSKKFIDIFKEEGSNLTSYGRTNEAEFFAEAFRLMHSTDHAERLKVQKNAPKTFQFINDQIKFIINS
Autofluor counter: flagged as autofluorescent in microsphere protease counterscreen; AID 624483; fluorescence intensity (concentration not given with the values); compound autofluorescence counterscreen, microsphere flow cytometry; stronger effect = higher value; 360,000 tested, 3.1% active; in the data active = fluorescence intensity above about 16000; inconclusive = no clear call, values can overlap the other calls
BoNT-F LC inh: blocks Botulinum neurotoxin F light chain protease. AID 588497. inhibition, % at 10 µM. Multiplex microsphere protease cleavage assay, flow cytometry. 360,000 tested, 0.22% active; in the data active = inhibition above about 35%, passing the limit was not always enough; inconclusive = no clear call, values can overlap the other calls; also: plate controls were buffer without enzyme for full effect and enzyme alone for no effect
BH1578 lux ind: quorum light induction in luxS cqsA deficient V. cholerae; V. cholerae BH1578 lux reporter, luminescence, 6 h; 350,000 tested, 0.16% active; activation, % at 18.7 µM; in the data active = activation mostly above about 9.7%, no sharp cut-off; inconclusive = no clear call, values can overlap the other calls; inactive = mostly below about 3.7%
* marks the source's active call; other numbers are inactive results; i = inactive; ? = inconclusive; . = not tested or not shown. Only some compounds are listed: those with a hit (about 3.7% of all), similar ones and a draw of the others. Rule as the data show it, unless noted: active = inhibition above about 30%; inconclusive = no clear call, values can overlap the other calls; inactive = below that.

SMILES | BJeLR viability | BoNT-A LC inh2 | Anthrax LF inh2 | Autofluor counter | BoNT-F LC inh | BH1578 lux ind
N#Cc1nc(COc2ccc(F)cc2)oc1N1CCN(Cc2ccccc2)CC1 | 0 | 0 | -9 | 4287 | -7 | -1
CN(C)CCNC(=O)c1cccc(-c2cc(NC=O)c3ncc(-c4cccc(C(F)(F)F)c4)n3c2)c1 | . | 0 | -3 | 4279 | -19 | i
CCOC(=O)CC1=C(C(=O)OCC)C(c2ccc(OC)cc2OC)C(C#N)=C(N)O1 (stereo not given) | -8 | -1 | -9 | 3966 | -2 | i
Cc1cc(NC(=O)c2ccc3sc([C@@H]4O[C@H](CO)[C@H](O)[C@H](O)[C@H]4O)nc3c2)n(C)n1 | . | 0 | -5 | 3847 | 0 | i
Cc1ccccc1-n1c(O)c(C=Nc2ccc3c(c2)OCO3)c(=O)[nH]c1=O | -4 | ? | -2 | 22656* | 1 | i
CCN(CC)CCNc1ccnc2cc(Cl)ccc12 | -6 | 0 | 0 | 20811* | 0 | i
COc1ccc(C2C(C(=O)N3CCOCC3)=C(C)NC3=C2C(=O)CC(C)(C)C3)cc1O (stereo not given) | 15 | -1 | -2 | 23700* | -4 | i
COc1cc2ccc(CC(N)=O)cc2cc1OC | . | 0 | -2 | 3570 | -1 | -1
COC(=O)C[C@H]1C[C@H]2c3cc(NC(=O)Nc4ccc(C(F)(F)F)cc4)ccc3O[C@H]2[C@@H](CO)O1 | . | 0 | 0 | 3482 | -2 | 0
COc1ccc(OC(F)(F)F)cc1CC1(C)C(=O)Nc2ccc(S(=O)(=O)NC3CCCCC3)cc21 (stereo not given) | . | 0 | 0 | 2920 | 4 | 0
N#Cc1nc(-c2ccco2)oc1NCc1ccco1 | -4 | 0 | -5 | 5739 | -7 | i
CCCN(CCC)CCSc1nc(O)c(C(C)C)c(=O)[nH]1 | -2 | ? | -14 | 18038* | 5 | 2
CCCCc1[nH]c(=O)c(C#N)c2c1CSC(C)(C)C2 | 15 | 2 | -4 | 22475* | 1 | 1
CCOc1ccccc1NC(=O)CN(c1ccc(OC)cc1)S(=O)(=O)c1c(C)noc1C | 19 | -2 | 1 | 16905* | -3 | i
N#CCSc1nc2cc(C(=O)N3CCC(C(N)=O)CC3)ccc2c2nc3ccccc3n12 | 11 | 2 | 0 | 20618* | 1 | i
CCOC(=O)C1(C(=O)OCC)COC(=O)C1CN1Cc2cc3ccccc3nc2C1 (stereo not given) | . | 1 | -2 | 4519 | -8 | -1
COc1ccccc1S(=O)(=O)Cc1ccc(C(=O)N2CCN(c3cccc(Cl)c3)CC2)o1 | 1 | 1 | 4 | 9609 | -1 | 0
CCc1ccc(NC(=O)CSc2nc3c(c(=O)n(C)c(=O)n3C)n2C)cc1 | -3 | -1 | -7 | 6148 | -12 | 1
CCOc1cccc(C=Nc2cc(C)cc(C)c2O)c1O | -15 | ? | -1 | 22996* | 4 | 1
COc1cccc(-c2ccc3nccn3c2)c1 | . | 2 | 5 | 3988 | -1 | -1
CCOC(=O)Cn1cc(Cn2c3ccccc3c(=O)n2C(C)C)nn1 | . | 0 | -17 | 5933 | -6 | .
C(=C\c1ccccc1)/CN1CCN(C(CCc2ccccc2)c2nnnn2C2CCCC2)CC1 (stereo not given) | . | -1 | -3 | 6558 | -12 | .
COc1ccccc1NC(=O)c1ccc(S(=O)(=O)N2CCOCC2)cc1 | 1 | ? | -5 | 22270* | -4 | -3
Cc1nc2n(n1)CC(O)CS2 (stereo not given) | 8 | -3 | -1 | 23205* | -6 | i
COc1ccc(CNC(=O)CN(Cc2ccccc2)S(=O)(=O)c2ccc(Cl)cc2)cc1 | 14 | -1 | -1 | 22889* | -3 | 0
COc1cc2c(cc1OC)CN(S(=O)(=O)/C=C/c1ccccc1)CC2 | 3 | 0 | 4 | 3399 | 40* | i
CCn1c(SCC(=O)Nc2nc(C)cs2)nnc1C(NC(=O)c1ccccc1Cl)C(C)C (stereo not given) | -2 | -1 | -2 | 2432 | -6 | i
CCOc1ccc(S(=O)(=O)N2CCOCC2)cc1NC(=O)CCN1C(=O)NC2(CCCC2)C1=O | . | 0 | -2 | 3862 | -2 | -1
COc1cc2c(cc1OC)-c1cc(Nc3ccc(F)cc3)nc(=O)n1CC2 | 0 | 1 | 7 | 2839 | 14 | i
Cc1nc(N)sc1-c1nnc(SCC(=O)Nc2ccccc2C(F)(F)F)n1C | 4 | -2 | -1 | 22790* | -4 | 0
